Laboratory results reported in PubChem BioAssay (Tox21).
Results filed as inconclusive are left out. Unmarked numbers belong to inactive results. Active and inactive are the calls of the source. The call rests on the fitted dose curve; in most records, active means well fitted cell-killing curve with a large enough effect in the repeat runs; inconclusive means weak or mixed curves, or effect the other way; inactive means flat fitted curve, though single readings scatter.

assay: qHTS RealTime-Glo MT Cell Viability Assay in HEK293 cells - 24 hour (AID 1224886); conditions: RealTime-Glo luminescence; series mostly up to 76.8 µM; activity change, negative = cytotoxicity: at the top concentration; further: nearly all actives have a fitted effect of over 50% in size; on activity change, negative = cytotoxicity: top concentration of the series differs between compounds
Excerpt: National Center for Advancing Translational Sciences [NCATS]
NIH Chemical Genomics Center [NCGC]
U.S. Environmental Protection Agency [EPA]
National Institutes of Environmental Health Sciences [NIEHS]
National Toxicology Program [NTP]
U.S. Food and Drug Administration [FDA]
Measure of cell viability is critical in the cell-base assay. Analysis of cell viability is necessary for the characterization of cell responses to cytotoxic drugs and environmental stress. A RealTime-Glo MT Cell Viability Assay to monitor cell viability in real time of continues cell culture during 40 hours of compound treatment was used to screen Tox21 10K library compounds in Hek293 cells. The RealTime-Glo MT Cell Viability Assay is a nonlytic, homogeneous, bioluminescent method to measure cell viability in real time using a simple, plate-based method. The assay involves adding NanoLuc luciferase and a cell-permeant prosubstrate to cells in culture. Viable cells reduce the proprietary prosubstrate to generate a substrate for NanoLuc luciferase. This substrate diffuses from cells into the surrounding culture medium, where it is rapidly used by the NanoLuc Enzyme to produce a luminescent signal. The signal correlates with the number of viable cells, making the assay well suited for cytotoxicity studies.
Tox21 Assay Protocol Summary:
The mixture of Hek293 cell suspension and reagents were dispensed at 600cells/6 ul/well in 1536-well tissue culture treated black solid bottom plates using a Multidrop dispenser. After the assay plates were incubated at a 37 C/5% CO2 incubator for 5 hours, 23 nL of compounds dissolved in DMSO, positive and negative controls was transferred to the assay plate by a pintool work station. The plates were incubated at 37 C for 40 hours. The luminescence intensity were measured at 0h, 8h, 16h, 24h, 32h and 40h time points using ViewLux plate reader during compound treatment.
On the % scale 0 is the no-effect control and ±100 the full control effect; potency means the concentration at half of the fitted maximal effect.

SMILES	activity change, negative = cytotoxicity	Potency
c1ccc(CN(CC2=NCCN2)c2ccccc2)cc1	-23.9% [at 35.3 µM]	
O=C(O)C(=O)Cc1c[nH]c2ccccc12	21.2%	
CN1CCN(C2=Nc3cc(F)ccc3Cc3ccccc32)CC1	-9.13% [at 35.3 µM]	
Cc1cc2c(s1)Nc1ccccc1N=C2N1CCN(C)CC1	2.41% [at 35.3 µM]	
C[C@]12C(=O)OC(=O)[C@H]1[C@H]1C=C[C@@H]2C1	13.2%	
CC(C)(C)c1cccc(O)c1	-4.17%	
CCCCNc1cc(C(=O)O)cc(S(N)(=O)=O)c1Oc1ccccc1	0.307% [at 35.3 µM]	
Cc1cc2nc(N)sc2cc1C	3.86%	
CC(C)NCC(O)COc1ccc(CCOCC2CC2)cc1 (stereo not given)	-3.63% [at 35.3 µM]	
N#CSCC(=O)O	-1.56% [at 35.3 µM]	
CC(C)=CCC[C@](C)(O)[C@@H]1CC=C(C)CC1	-8.24%	
CC(Oc1c(Cl)cccc1Cl)C1=NCCN1 (stereo not given)	-6.34% [at 35.3 µM]	
CC(C)(C)c1ccc(OC(=O)c2ccccc2O)cc1	-19.9%	
COc1cc(C)ccc1C(C)C	7.98%	
CC(CNC1CCCCC1)OC(=O)c1ccccc1 (stereo not given)	-12% [at 35.3 µM]	
CCOC(=O)NCCC[Si](OCC)(OCC)OCC	9.02%	
CC(C)=CCCC(C)CCOC=O (stereo not given)	14.2%	
CC(C)C(=O)OC/C=C/c1ccccc1	0.413%	
FC(F)(F)C(F)(F)C(F)(F)C(F)(F)C(F)(F)C(F)(F)C(F)(F)C(F)(F)Br	1.91% [at 35.3 µM]	
Nc1cccc(S(=O)(=O)O)c1	4.2%	

SMILES	activity change, negative = cytotoxicity	Potency
Cc1ccc([N+](=O)[O-])cc1Cl	-0.423%	
C[C@@H](N)C(=O)O	2.36% [at 35.3 µM]	
O=C(O)c1cccc(Cl)c1Cl	-6.76%	
CC[C@H]1CC[C@H](NCc2cc3c(cc2OC)[C@H]2C[C@H]2C(=O)N3C)[C@H](c2ccccc2)N1		21.9 µM (active)
CCCCNCCCC	-0.146%	
CCCCCOc1ccc(C2SC(=O)NC2=O)cc1OCC (stereo not given)	-5.93% [at 35.3 µM]	
CCCCCCCCc1ccc(S(=O)(=O)O)cc1	-10.2%	
CC(C)(C)C1CCCCC1=O (stereo not given)	13.2%	
CCCCCCCCCC#N	1.35%	
O=c1[nH]c(=O)n([C@H]2C[C@H](O)[C@@H](CO)O2)cc1C(F)(F)F	8% [at 35.3 µM]	
CCC1(C)NC(=O)NC1=O (stereo not given)	0.209%	
O=C(O)[C@@H](O)[C@H](O)[C@H](O)[C@@H](O)C(=O)O	6.38% [at 35.3 µM]	
CO[C@@]1(NC(=O)CSCC#N)C(=O)N2C(C(=O)O)=C(CSc3nnnn3C)CS[C@@H]21	5.08% [at 35.3 µM]	
CC(C)OC(C)C	22.8%	
COC(=O)/C=C(/C)N	1.35% [at 35.3 µM]	
COc1ccc(S(=O)(=O)Nc2nnc(CC(C)C)s2)cc1	8.53% [at 35.3 µM]	
O=Cc1ccc(O)c(O)c1O	-0.0075% [at 35.3 µM]	
C=CCCCCCCCCO	-19.4%	
O=S(=O)(O)C(F)(F)F	3.4%	
OCCN(CCO)c1ccccc1	2.27%	
